The text below walks through data of PubChem BioAssay (NCATS).

Each structure is given as a SMILES string. Activity calls are given as the source filed them. A call without a number means that no potency is given here. Calls come from the whole dose curve; as a rule, active = well fitted inhibition curve with a large enough effect; inconclusive = small, poorly fitted or top-dose-only effect; inactive = flat fitted curve, though single readings scatter.

In the assay the target is Flap endonuclease 1 (Homo sapiens) (UniProt P39748). Nature of the assay: qHTS Validation Assay for the Inhibitors of Human Flap endonuclease 1 (FEN1) (AID 488816). The conditions noted are these: FEN1 nuclease activity, fluorogenic DNA substrate; series mostly up to 57.1 µM. The gist of the method: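 Readings taken at 0 and 15 min after starting the reaction with 50 nM (final) substrate supplied the signal. Compounds had first sat with 10 nM FEN1 reagent for 15 min at room temperature. Values come from Hill-equation concentration-response fits.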
Flap endonuclease 1 (Homo sapiens), sequence (P39748 whole entry, looked up): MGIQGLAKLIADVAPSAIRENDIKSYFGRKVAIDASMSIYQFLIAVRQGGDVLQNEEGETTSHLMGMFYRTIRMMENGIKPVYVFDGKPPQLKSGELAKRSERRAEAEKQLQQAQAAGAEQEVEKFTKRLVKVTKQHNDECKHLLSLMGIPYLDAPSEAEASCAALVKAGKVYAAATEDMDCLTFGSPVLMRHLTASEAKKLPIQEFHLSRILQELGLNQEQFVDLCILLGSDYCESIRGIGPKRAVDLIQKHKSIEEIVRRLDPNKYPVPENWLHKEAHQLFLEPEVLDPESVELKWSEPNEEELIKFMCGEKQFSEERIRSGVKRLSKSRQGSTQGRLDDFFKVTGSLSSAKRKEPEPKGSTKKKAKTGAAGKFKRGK
Background: qHTS replaces the single test concentration by a dilution series.
As for `O=C1Cc2c([nH]c3ccc(Br)cc23)-c2ccccc2N1`, the Potency entry was “inactive”.

Turning to `Cn1cc(C(F)(F)F)nc1-c1ccc(OCC(O)CNCCOc2ccc(O)c(C(N)=O)c2)cc1` (stereo not given), the Potency result was “inactive”.

For the compound `CC1CNCCN1S(=O)(=O)c1cccc2cnccc12` (stereo not given), the Potency entry was “inactive”.

On to `CN1Cc2sccc2C(c2ccc(O)c(O)c2)C1` (stereo not given), for which the Potency result is “inactive”.

In the case of `Nc1ccc(-c2ccc3ccccc3n2)cc1`, the Potency result was “inactive”.

For the compound `CC(O)C(O)[C@H]1CNc2nc(N)[nH]c(=O)c2N1` (stereo not given in full), the Potency entry was “inactive”.

With `CNCCc1cnc(CCC(c2ccccc2)c2ccccc2)[nH]1`, the Potency result is “inactive”.

For `Oc1cc2c(cc1O)C(c1ccccc1)CNCC2` (stereo not given), the Potency result was “inactive”.

Turning to `O=C(O)/C(=C/c1c(C(=O)O)[nH]c2cc(Cl)cc(Cl)c12)c1ccccc1`, the Potency result was “inactive”.

For `Nc1nc2c(nc(Br)n2C2OC3COP(=O)(O)O[C@@H]3C2O)c(=O)[nH]1` (stereo not given in full), the Potency entry was “inactive”.

For `Nc1nc2c(cnn2CCc2ccccc2)c2nc(-c3ccco3)nn12`, the Potency entry was “inactive”.

On to `N#Cc1cc([N+](=O)[O-])c2sc(C(N)=O)[n+]([O-])c2c1`, for which the Potency entry is “inactive”.

With `CCCCCCCCCC(=O)NC(CN1CCOCC1)[C@H](O)c1ccccc1` (stereo not given in full), the Potency entry was “inactive”.

Turning to `Oc1ccc(/C=C/c2ccc(/C=C/c3ccc(O)cc3)c(Br)c2)cc1`, the Potency result is “inactive”.

For `CCCCCCCCCCCCCCCCCCOC[C@H](COP(=O)([O-])OCC[N+](C)(C)C)OC`, the Potency result is “inactive”.

With `O=C(O)C1=CCCNC1`, the Potency entry is “inactive”.

Regarding `S=C(S)N1CCCC1`, the Potency result is “inactive”.

Take `C[C@H](NC(=O)/C(C#N)=C/c1ccc(O)c(O)c1)c1ccccc1`: the Potency entry is “inactive”.

Take `CCCCCCCCCCC(C)(C)C(=O)Nc1c(OC)cc(OC)cc1OC`: the Potency entry was “inactive”.

With `CC[C@H](NC(=O)c1c(C)c(-c2ccccc2)nc2ccccc12)c1ccccc1`, the Potency entry is “inactive”.
